A number with no mark means an inactive call. Calls follow the shape of the dose curve; as a rule, active = well fitted activation curve with a large enough effect in the repeat runs; inconclusive = weak or mixed curves; inactive = flat fitted curve, though single readings scatter.
The compounds below were run against KiSS-1 receptor (Homo sapiens) (UniProt Q969F8) (assay: Human kisspeptin (KISS1R) small molecule agonists, calcium flux assay in KISS1R-HEK293 cells (AID 1920064)). Conditions: KISS1R-HEK293, calcium flux fluorescence, agonist; series mostly up to 76.8 µM; activation: at the top concentration.
Chain of KiSS-1 receptor (Homo sapiens) (Q969F8 whole entry, looked up): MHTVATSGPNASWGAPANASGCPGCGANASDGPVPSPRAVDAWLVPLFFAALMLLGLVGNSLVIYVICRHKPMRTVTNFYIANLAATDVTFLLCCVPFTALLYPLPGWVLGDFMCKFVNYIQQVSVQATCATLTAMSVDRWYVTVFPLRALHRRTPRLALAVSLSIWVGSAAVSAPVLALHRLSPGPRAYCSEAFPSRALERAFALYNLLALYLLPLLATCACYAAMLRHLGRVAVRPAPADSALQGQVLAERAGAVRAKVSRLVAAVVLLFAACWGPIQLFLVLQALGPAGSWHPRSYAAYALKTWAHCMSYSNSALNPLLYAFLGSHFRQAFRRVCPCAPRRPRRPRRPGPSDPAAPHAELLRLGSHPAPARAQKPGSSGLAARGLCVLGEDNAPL
From the text: National Center for Advancing Translational Sciences [NCATS]
Division of Preclinical Innovation [DPI]
U.S. Environmental Protection Agency [EPA]
National Institutes of Environmental Health Sciences [NIEHS]
National Toxicology Program [NTP]
U.S. Food and Drug Administration [FDA]
Kisspeptin and its receptor KISS1R play key roles in mammalian reproduction due to their involvement in the onset of puberty and control of the hypothalamic-pituitary-gonadal axis such as regulates GnRH release from the hypothalamus. The kisspeptin/KISS1R system also plays a direct role in peripheral organs (including the ovary, testis, uterus, and placenta) and is implicated in reproductive diseases such as miscarriage and polycystic ovary syndrome (PCOS). Abnormal KISS1R activity is associated with abnormal puberty, infertility, endometriosis, and hormone-dependent tumors. The KISS1 receptor (KISS1R, also called GPR54), a G-protein-coupled receptor (GPCR), acts (through phospholipase C) to increase intracellular inositol trisphosphate and then release intracellular calcium stores. Cell-based KISS1R-HEK293 assay is using HEK293 cells that have been genetically engineered to express the human KISS1R, which activity can be measured by calcium signaling. A compound/drug can activate (agonist) KISS1R that can be monitored by levels of intracellular calcium.
KISS1R-HEK293 cells developed by Codex Corp contain human KISS1R gene, which was stably integrated into HEK 293 cells. The compound activation can be detected by fluorescence intensity via calcium flux assay. This cell line has been used to screen the Tox21 10K compound library to identify agonists of KISS1R.
KISS1R-Hek293 cells were dispensed at 1500 cells/4uL/well in 1536-well black wall/clear bottom plates using a multidrop dispenser. After the assay plates were incubated at a 37 C/5% CO2 incubator for 18 hours, 4 microL of Calcium Dye Solution was added to each well. The plates were incubated at 37 C for 1 hour. And then 23 nL of compounds dissolved in DMSO, positive controls, or DMSO only was transferred to the assay plate by a pin tool station. The fluorescence intensity in the plates was measured using FDSS 7000EX kinetic plate reader with a filter set of Ex/Em=480/540 for 3 min at 1 sec intervals. Each test compound was measured at 15 concentrations and in triplicates.
CCOC(=O)NCCOc1ccc(Oc2ccccc2)cc1 was tested, and the “activation” value was -0.125%. In the case of CC(C)CCCCCCN, the “activation” value is reported as 2.59%. CC[N+](C)(CC)CC was tested, and the “activation” value was 0.286%. In the case of C1CCOC1, the “activation” value is reported as -0.287%. In the case of O=C(Nc1ncc([N+](=O)[O-])s1)c1cccs1, the “activation” value is reported as 3.61% [at 35.3 µM]. With CC(C)CC(C)(C)C the “activation” value was 2.97%. With O=S(=O)(O)SSS(=O)(=O)O the “activation” value was 1.11%. CCN(Cc1ccncc1)C(=O)C(CO)c1ccccc1 (stereo not given) was tested, and the “activation” value was -0.793% [at 35.3 µM]. For O=C1Nc2ccc(Cl)cc2[C@@](C#CC2CC2)(C(F)(F)F)O1, the “activation” value was 2.25% [at 35.3 µM]. In the case of CCCCCCC#CC(=O)OC, the “activation” value is reported as 0.603%. With O=C1NC(=O)c2cc([N+](=O)[O-])ccc21 the “activation” value was 4.58%. FC1(F)C(F)(F)C(F)(F)C2(F)C(F)(F)C(F)(F)C(F)(F)C(F)(F)C2(F)C1(F)F (stereo not given) was tested, and the “activation” value was -1.21% [at 35.3 µM]. In the case of C[C@@H](N)C(=O)O, the “activation” value is reported as 0.17% [at 35.3 µM]. In the case of O=[N+]([O-])c1cccc(S(=O)(=O)O)c1, the “activation” value is reported as -0.122%. For CC(C)(c1ccc(Oc2ccc(N)cc2)cc1)c1ccc(Oc2ccc(N)cc2)cc1, the “activation” value was -3.76%. With CCCCCCCCCCCCCCCCC(C(=O)O)C(O)(CC(=O)O)C(=O)O (stereo not given) the “activation” value was -0.321% [at 35.3 µM]. With CCCCOC(=O)c1ccccc1C(=O)OCC(CC)CCCC (stereo not given) the “activation” value was 5.24%. C[C@@H](c1ncncc1F)C(O)(Cn1cncn1)c1ccc(F)cc1F (stereo not given in full) was tested, and the “activation” value was 0.0358% [at 35.3 µM]. For CCCCC(CC)COC(=O)CCCCC(=O)OCc1ccccc1 (stereo not given), the “activation” value was 4.21%. With CC(C)(C)C1CCC(CC2=C(O)c3ccccc3C(=O)C2=O)CC1 (stereo not given) the “activation” value was -0.292% [at 35.3 µM]. In the case of COC(=O)c1ccc(C(=O)O)cc1, the “activation” value is reported as -4.48%. With CC(C)(C)Cl the “activation” value was 1.64%. For CCC1(c2cnc[nH]2)Cc2ccccc2C1, the “activation” value was -0.787% [at 35.3 µM]. CCC(C)O (stereo not given) was tested, and the “activation” value was -0.504%. In the case of CC(C)c1ccccc1, the “activation” value is reported as 0.0346%. O=S(=O)(O)c1ccc(Nc2nc(Nc3ccc(/C=C/c4ccc(Nc5nc(Nc6ccc(S(=O)(=O)O)cc6)nc(N(CCO)CCO)n5)cc4S(=O)(=O)O)c(S(=O)(=O)O)c3)nc(N(CCO)CCO)n2)cc1 was tested, and the “activation” value was 0.0533% [at 35.3 µM]. NC(=O)C1(N2CCCCC2)CCN(CCCN2c3ccccc3CCc3ccc(Cl)cc32)CC1 was tested, and the “activation” value was 4.81% [at 35.3 µM]. CC/C=C\CCCCCO was tested, and the “activation” value was 1.92%. With CC(C)(C)c1ccc(N)cc1 the “activation” value was 0.701%. For O=[N+]([O-])c1ccc(O)cc1C(F)(F)F, the “activation” value was 10.6%. For CC(C)(C)C1=CC(=O)C=C(C(C)(C)C)C1=O, the “activation” value was -2.59%. With CCO[Si](CCCS)(OCC)OCC the “activation” value was 1.26%. With Clc1ccc2nsnc2c1NC1=NCCN1 the “activation” value was 0.801% [at 35.3 µM]. For CCCCc1oc2ccc(NS(C)(=O)=O)cc2c1C(=O)c1ccc(OCCCN(CCCC)CCCC)cc1, the “activation” value was 0.825% [at 35.3 µM]. With CN1C[C@H]2c3ccccc3Oc3ccc(Cl)cc3[C@@H]2C1 the “activation” value was 19.8% [at 35.3 µM]. C[C@@H](O)C(=O)O was tested, and the “activation” value was -0.121%. Oc1ccc(N=Nc2ccccc2)cc1 was tested, and the “activation” value was 0.757%. COc1cc(C(C)C)c2c(c1)S(=O)(=O)N(COc1cc(=O)n3cccc(OCCN4CCCCC4)c3n1)C2=O was tested, and the activation was -3.13% [at 15.8 µM]. CCCCOCC(C)OCC(C)O (stereo not given) was tested, and the “activation” value was 7.62%. CNCCCC1c2ccccc2C=Cc2ccccc21 was tested, and the “activation” value was 6.27% [at 35.3 µM].

— PubChem BioAssay (Tox21)
% is scaled to controls: 0 for no effect and ±100 for the full control effect.
